According to PubChem BioAssay (NCI):
About 79,000 compounds went through this panel and 15% of them were active in at least one assay; those are over-represented in the sample as a whole. Active and inactive are the calls of the source. Rule as the data show it: active = growth inhibition above about 70%; inactive = the rest.

Assays:
[1] = NCI Yeast Anticancer Drug Screen. Data for the rad50 strain (AID 155);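 also: 0% = growth of vehicle-only cultures of the same strain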; conditions: S. cerevisiae rad50 strain growth inhibition; at 50.0 µM; stronger effect = higher value
How it was run: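 A DNA repair-deficient yeast mutant serves as the test organism; compound-induced growth inhibition is calculated against vehicle-treated cells.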

[2] = NCI Yeast Anticancer Drug Screen. Data for the mec2-1 strain (AID 157); conditions: S. cerevisiae mec2-1 strain, at 50.0 µM, stronger effect = higher value
How it was run: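 mec2-1 yeast strain, carrying an alteration in DNA damage repair or cell cycle control, was exposed to compounds; growth inhibition was measured relative to vehicle-treated controls.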

[3] = NCI Yeast Anticancer Drug Screen. Data for the sgs1 mgt1 strain (AID 161);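 also: 0% = growth of cultures given vehicle only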; conditions: S. cerevisiae sgs1 mgt1 strain, at 50.0 µM, stronger effect = higher value
How it was run: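 Compounds are added to genetically altered yeast, and growth is compared with cultures given vehicle alone to give percent inhibition.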

[4] = NCI Yeast Anticancer Drug Screen. Data for the cln2 rad14 strain (AID 165);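 also: 0% = growth equal to vehicle treated cultures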; conditions: S. cerevisiae cln2 rad14 strain, at 50.0 µM, stronger effect = higher value
How it was run: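 Yeast carrying cln2 and rad14 alterations (cell cycle control and DNA damage repair) were exposed to compounds. Growth inhibition was measured against vehicle-treated controls.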

[5] = NCI Yeast Anticancer Drug Screen. Data for the bub3 strain (AID 167); conditions: S. cerevisiae bub3 mutant strain, at 50.0 µM, stronger effect = higher value
How it was run: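 Inhibition values come from growth of compound-treated mutant yeast normalised to vehicle-treated controls.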

[6] = NCI Yeast Anticancer Drug Screen. Data for the mlh1 rad18 strain (AID 175); conditions: S. cerevisiae mlh1 rad18 strain growth inhibition; at 50.0 µM; stronger effect = higher value
How it was run: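 Growth inhibition of the yeast strain was measured after compound exposure and expressed relative to vehicle-treated controls. The strain carries defined defects in DNA damage repair.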

Measured: growth inhibition

COC(=O)c1cc(Cl)c(C(=O)OC)cc1Cl
inactive: [1] 4.1% | [2] 3% | [3] 3.85% | [4] 0.6% | [5] 7.4% | [6] 8.6%

CCCC1OCC(C)(CC)CO1 (stereo unspecified)
inactive: [1] 27.6% | [2] -2.55% | [3] -4.9% | [4] 12% | [5] -9.65% | [6] -9.05%

CCOC(=O)N[n+]1ccccc1
inactive: [1] 1.65% | [2] 8.2% | [3] 4.35% | [4] -3.4% | [5] 10.8% | [6] 8.1%

CCOC(=O)CC[Si](CC)(CC)CC
inactive: [1] 0.25% | [2] -13.8% | [3] 1.7% | [4] -28.5% | [5] -15.3% | [6] -1.45%

c1nnco1
inactive: [1] -4.2% | [2] 0.75% | [3] -2.5% | [4] 5.5% | [5] 6.85% | [6] -18.2%

Cc1ccc2c(c1)C(C1=CCCc3ccc(C)cc31)=CCC2
inactive: [1] 10.2% | [2] -16.5% | [3] 9.05% | [4] 10.3% | [5] 8.2% | [6] 13.8%

COc1ccccc1NC(=S)N1CCC(CCCC2CCN(C(=S)Nc3ccccc3OC)CC2)CC1
inactive: [1] -30.3% | [2] -22.9% | [3] -9.75% | [4] -11.8% | [5] -20.9% | [6] -13.2%

CCOCN1COCN(C)C1=O
inactive: [1] 8.1% | [2] -6.55% | [3] -6.45% | [4] 13.3% | [5] 20.1% | [6] 3.95%

O=C(CCCC(=O)Nc1ccccc1)Nc1ccccc1
inactive: [1] -9.35% | [2] -6.9% | [3] -1.55% | [4] -35.2% | [5] -14.1% | [6] -15.7%

CCN(CC)C(=O)c1ccc(O)c(OC)c1
inactive: [1] 17.7% | [2] 17% | [3] 7.3% | [4] 7.65% | [5] -7.3% | [6] -4.3%

C=CCc1cc(C)ccc1OC(=O)c1cc([N+](=O)[O-])cc([N+](=O)[O-])c1
inactive: [1] 2.85% | [2] -3.4% | [3] 4.55% | [4] -40% | [5] -6.6% | [6] 0.6%

ClC(Cl)C1OCCCO1
inactive: [1] -32.4% | [2] -17.4% | [3] -23.2% | [4] -41.1% | [5] 12.2% | [6] -8.25%

CCCCN=C(NC#N)NCCCC
inactive: [1] -27.6% | [2] 7.9% | [3] -31.2% | [4] -0.1% | [5] -25.4% | [6] -13.8%

CC(C)OC(=O)CCCCCc1ccccc1
inactive: [1] 6% | [2] -2.7% | [3] -29.1% | [4] 7.85% | [5] 2.1% | [6] -8.4%

COc1ccc(-n2cnc3[nH]ncc3c2=O)cc1
inactive: [1] 1.7% | [2] 0.75% | [3] 0.05% | [4] -0.85% | [5] 12.3% | [6] -2.95%

CCN(CC)C(=O)c1c(-c2ccccc2)nc(-c2ccccc2)c(C(=O)N(CC)CC)c1Cl
inactive: [1] 42% | [2] 14.6% | [3] 21.6% | [4] 21.6% | [5] 1.05% | [6] 27.8%

Cc1cc(=O)n2c(c1)[nH]c1ccccc12
inactive: [1] 3.25% | [2] 0.3% | [3] -5.55% | [4] -0.95% | [5] 1.75% | [6] 1.65%

C=Cc1ccc(C[n+]2cccc(C(N)=O)c2)cc1
inactive: [1] -15.2% | [2] -17% | [3] -2.95% | [4] -1.75% | [5] 17.2% | [6] -35.9%

CCCNC(=O)N(CCC)S(=O)(=O)c1ccc(Cl)cc1
inactive: [1] -6.85% | [2] 8.45% | [3] 12.3% | [4] 24.6% | [5] 22.7% | [6] 25.6%

CCCSS[C@H]1NC(=O)[C@H]1NC(=O)COc1ccccc1
inactive: [1] 31.1% | [2] 8.5% | [3] 1.4% | [4] 3.05% | [5] 19.1% | [6] -3.6%

CCCCCCCCCCCC(=O)NC(=S)Nc1cc(OC)ccc1OC
inactive: [1] -17.9% | [2] -7.25% | [3] -2.9% | [4] -47.3% | [5] -3.85% | [6] -0.95%

O=C1OC(c2ccc([N+](=O)[O-])cc2)=N/C1=C\c1cccc([N+](=O)[O-])c1
inactive: [1] 23.1% | [2] 20.9% | [3] 36.2% | [4] 38.2% | [5] 22.1% | [6] 52%

Nc1cc(Cl)c(F)cc1Cl
inactive: [1] -13.3% | [2] 0.25% | [3] -3.6% | [4] -28.8% | [5] 1.15% | [6] -14.2%

C[N+]1(C)CCCC(CO)(c2ccccc2)CC1 (stereo unspecified)
inactive: [1] 10.2% | [2] 13% | [3] 3.3% | [4] -15.5% | [5] 14.9% | [6] 7.7%

O=[N+]([O-])c1ccc(S(=O)(=O)N(CCCBr)c2ccccc2)cc1
active: [3] 72.7% | [6] 74.3%
inactive: [1] 48.4% | [2] 42.6% | [4] 24.6% | [5] 44.5%

S=C1SCN(C2CCCCCCCCCCC2)CN1C1CCCCCCCCCCC1
inactive: [1] -52.5% | [2] -29.1% | [3] -17.9% | [4] -3.7% | [5] -20% | [6] -40.5%

O=c1[nH]c(=S)c2[nH]c(=O)n(-c3ccccc3)c2[nH]1
inactive: [1] -15.3% | [2] -7.5% | [3] -59.1% | [4] -26.7% | [5] -9.9% | [6] -14.7%

COc1ccc(C2N(NC(=O)c3ccncc3)C(=O)CS2(=O)=O)cc1F (stereo unspecified)
inactive: [1] -3.95% | [2] -12.6% | [3] -11.8% | [4] -1.55% | [5] 0.75% | [6] 0.95%

CCCCCCCCCCCOC(=O)CCl
inactive: [1] 1.4% | [2] -13% | [3] -16.9% | [4] -12.3% | [5] -12.8% | [6] -7.4%

COC(=O)c1c([N+](=O)[O-])ncn1C1CC(OC(C)=O)C(COC(C)=O)O1 (stereo unspecified)
inactive: [1] 15.2% | [2] -4.9% | [3] -1.9% | [4] -30.8% | [5] -17.7% | [6] 5.25%

O=c1c(O)c(-c2cc(O)c(O)c(O)c2)oc2cc(O)ccc12
inactive: [1] -35.5% | [2] -36.8% | [3] -24.3% | [4] -8.8% | [5] -32.8% | [6] -29.8%

CCOc1c(OC)cc(-c2nnc(SCCN(CC)CC)o2)cc1OC
inactive: [1] 11.4% | [2] 0.35% | [3] 7.1% | [4] 16.7% | [5] 0.15% | [6] -7.05%

CCN(CC)c1nc2c(c(=O)n(C)c(=O)n2C)n1CCCNCC(O)c1ccc(O)c(O)c1 (stereo unspecified)
inactive: [1] -15.7% | [2] -16.4% | [3] -30.9% | [4] -47.1% | [5] -1.85% | [6] -31.5%

Cc1ccn2c(-c3ccccc3)nnc2c1
inactive: [1] -23.6% | [2] -17.7% | [3] -14.6% | [4] -11.8% | [5] -18.1% | [6] -16%

O=c1cc(O)cc(CO)o1
inactive: [1] -7.65% | [2] 5.7% | [3] -9.8% | [4] 1.2% | [5] -21.2% | [6] -2.05%

O[C@H]1[C@H]2c3cc4c(cc3CN3CCC(C[C@@H]1O)[C@H]23)OCO4 (stereo partly specified)
inactive: [1] 3.05% | [2] -6.5% | [3] 9.65% | [4] 20.3% | [5] 3.4% | [6] 9.3%

Cc1ccc(S(=O)(=O)N(Cc2cccc([N+](=O)[O-])c2)c2ccc(C(=O)O)cc2)cc1
inactive: [1] 8.45% | [2] 4.55% | [3] 0.8% | [4] -12.7% | [5] 5.95% | [6] 21.1%

CC(=O)/C(=C\c1ccc([N+](=O)[O-])o1)C(=O)CCN(C)C
active: [6] 84.8%
inactive: [1] 25.1% | [2] 38.4% | [3] 63% | [4] 22.9% | [5] 39.5%

Oc1ccc(C=NCCN=Cc2ccc(O)cc2)cc1
inactive: [1] 9.55% | [2] -17.4% | [3] -14.8% | [4] -24.2% | [5] 5.1% | [6] 12.1%

C=CNc1cccc2ccccc12
inactive: [1] 13.8% | [2] 11.6% | [3] 14.2% | [4] 5.85% | [5] 25.1% | [6] 14.7%

CC(=O)N1CC(C)(C)c2c1cc(C)c(O)c2C
inactive: [1] 1.85% | [2] -47.9% | [3] -8.4% | [4] -7.8% | [5] 5.15% | [6] -1.8%
